Test results reported in PubChem BioAssay.
Calls of active or inactive are those of the source.

Columns and labels:
Albumin (Bos taurus) = Albumin (Bos taurus) (UniProt P02769); experiment: compounds binding labelled BSA control protein – biochemical, small-molecule microarray, Alexa647 label, 635/667 nm fluorescence, artefact control for SMM control protein annotation, profiling panel (AID 1118); settings: BSA-A647 binding, fluorescence 635 nm, higher = more signal;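 note: score merges 667 nm emission intensity and signal-to-noise per printed compound spot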
[1] = probe aXIP binding to arrayed compounds – biochemical, NeuroSMM set, 635/667 nm fluorescence, primary screen (AID 1119); settings: small-molecule microarray, higher = more signal, called active from +8 up or from −8 down;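 note: probe is the protein aXip251-270 applied at 1 µg/mL to compound-printed slides; binding of probe to printed compounds measured as 667 nm fluorescence plus signal to noise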
[2] = probe aNOTCH3 binding on compound microarray – biochemical, small-molecule microarray, 635/667 nm fluorescence, primary screen (AID 1120); settings: higher = more signal;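 note: probe is a biotin-tagged antibody raised against NOTCH3 rather than NOTCH3 protein; score merges spot fluorescence near 667 nm with spot signal to noise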
[3] = probe aNOTCH2 binding on compound microarray – biochemical, small-molecule microarray, 635/667 nm fluorescence, primary screen (AID 1121); settings: higher = more signal;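 note: score merges feature fluorescence read at 667 nm with its signal to noise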
[4] = target: Carbonic anhydrase 2 (Homo sapiens) (UniProt P00918); experiment: compounds binding carbonic anhydrase 2 – biochemical, small-molecule microarray, Alexa647-labelled CAII, profiling panel (AID 1122); settings: CAII-A647 binding fluorescence, higher = more signal
[5] = COS7 lysate on small-molecule microarray, probe aHis, 635 nm (AID 1123); settings: COS7 cell lysate, fluorescence, higher = more signal;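 note: z-score combines 667nm fluorescence intensity with signal-to-noise per printed compound spot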
[6] = probe aLAP1 signal on lysate-treated microarray – cell lysate, small-molecule microarray, COS7 lysate, primary screen (AID 1124); settings: probe aLAP1, fluorescence, higher = more signal;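 note: lysate comes from COS7 cells expressing LAP1 and is applied at 0.3 µg/mL; score merges spot fluorescence near 667 nm with signal-to-noise over triplicate slides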
Sam68 (KHDRBS1) = experiment: compounds binding KHDRBS1 protein – biochemical, small-molecule microarray, 635 nm fluorescence, primary screen (AID 1125); settings: higher = more signal;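 note: score merges 667 nm channel intensity with signal to noise over triplicate slides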
[7] = tested on: Chordin-like protein 2 (CHRDL2); experiment: compounds binding chordin-like 2 – biochemical, small-molecule microarray, 635 nm fluorescence, primary screen (AID 1126); settings: fluorescence 635 nm, higher = more signal;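 note: printed compound slides probed with Chrdl2 protein at 4 µg/mL for 1 h at 4 C; score merges 667 nm emission intensity with signal to noise over three replicate slides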
[8] = target: Concanavalin-A (Canavalia ensiformis) (UniProt P02866); experiment: compounds binding concanavalin A lectin – biochemical, small-molecule microarray, Alexa647 label, 635 nm, artefact control for SMM control protein annotation, primary screen (AID 1127); settings: ConA-A647 binding fluorescence, higher = more signal;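 note: z combines 667 nm emission intensity with signal-to-noise across three replicate slides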
Concanavalin-A (Canavalia ensiformis), sequence (P02866 whole entry, looked up): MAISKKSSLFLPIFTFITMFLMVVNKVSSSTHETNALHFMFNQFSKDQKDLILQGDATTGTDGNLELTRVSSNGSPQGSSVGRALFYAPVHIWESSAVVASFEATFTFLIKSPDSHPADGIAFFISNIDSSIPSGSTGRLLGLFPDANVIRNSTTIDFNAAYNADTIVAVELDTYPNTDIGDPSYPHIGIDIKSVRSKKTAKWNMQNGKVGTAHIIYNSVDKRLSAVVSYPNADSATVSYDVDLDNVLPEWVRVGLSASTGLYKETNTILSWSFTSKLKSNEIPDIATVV

Albumin (Bos taurus), sequence (P02769 whole entry, looked up): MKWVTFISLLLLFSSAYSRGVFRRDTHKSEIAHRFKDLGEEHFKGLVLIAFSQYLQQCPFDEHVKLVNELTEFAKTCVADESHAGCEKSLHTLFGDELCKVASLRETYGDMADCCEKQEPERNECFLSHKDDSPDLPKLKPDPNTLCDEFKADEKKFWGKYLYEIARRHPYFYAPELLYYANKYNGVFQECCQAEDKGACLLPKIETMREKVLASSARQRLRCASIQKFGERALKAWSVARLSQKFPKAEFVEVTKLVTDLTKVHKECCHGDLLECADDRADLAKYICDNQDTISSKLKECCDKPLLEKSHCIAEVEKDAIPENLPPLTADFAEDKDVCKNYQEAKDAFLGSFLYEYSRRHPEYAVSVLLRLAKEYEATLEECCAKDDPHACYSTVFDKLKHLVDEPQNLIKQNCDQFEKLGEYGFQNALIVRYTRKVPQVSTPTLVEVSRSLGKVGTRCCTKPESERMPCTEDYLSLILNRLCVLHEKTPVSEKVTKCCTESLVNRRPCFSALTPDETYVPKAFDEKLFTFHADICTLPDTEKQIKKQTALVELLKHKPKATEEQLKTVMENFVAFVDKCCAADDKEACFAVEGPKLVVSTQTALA

SMILES | composite z-score (Albumin (Bos taurus)) | composite Z-score [1] | composite z-score [2] | composite z-score [3] | composite z-score [4] | composite z-score [5] | composite z-score [6] | composite z-score (Sam68 (KHDRBS1)) | composite z-score [7] | composite z-score [8]
CC(C)C[C@@H]1NC(=O)[C@H](CC(C)C)NC(=O)[C@@]23C(=O)N[C@@H](Cc4ccccc4)C2[C@H](C)[C@@]2(C)O[C@H]2C3/C=C/CC/C=C/CNC1=O (stereo not given in full) | 0.734 | -0.392 (inactive) | -0.0657 | -0.118 | 0.578 | 0.268 | -0.219 | 1.05 | 0.702 | 1.02
CC1=C([C@H](O)CCc2ccccc2)[C@H](CO)[C@@H]2C(=O)N(Cc3ccccc3)C(=O)[C@@H]2C1 | 0.427 | 0.39 (inactive) | 0.0349 | -0.117 | 0.347 | 0.307 | -0.222 | -0.364 | -0.0449 | 1.13
COc1ccc([Si](C)(C)[C@H]2[C@H](CC(=O)N3Cc4ccccc4C[C@H]3CO)O[C@@]3(C(=O)N(Cc4cccc(N5CCOC5=O)c4)c4ccccc43)[C@@H]2C)cc1 | -0.89 | 0.55 (inactive) | -0.0077 | -0.104 | 0.574 | 0.784 | 0.0161 | 0.847 | 1.45 | 0.791
C=CCN1C(=O)[C@@]2(O[C@@H](CCn3cc([C@H](O)c4ccccc4)nn3)[C@H]([Si](C)(C)c3ccc(OC)cc3)[C@H]2C)c2cc(N3CCOC3=O)ccc21 | 0.0865 | 0.146 (inactive) | -0.0932 | -0.0666 | 0.614 | 1.02 | 0.0741 | 1.11 | -0.0548 | -0.559
CC(=O)NCCCC[C@@H]1NC(=O)[C@H]2C[C@@H](C(=O)NCCCCCCN(C)C)[C@@H](c3ccc(O)cc3)N2C1=O | -0.546 | 1.44 (inactive) | 0.029 | -0.0626 | 0.365 | 2.16 | -0.1 | 1.31 | 1.09 | 1.18
CCCCCCc1nc(C2CC2)c(C)c2c1[Si](C(C)C)(C(C)C)OC2 | -1.57 | 0.485 (inactive) | -0.0647 | -0.0942 | -0.364 | -0.641 | -0.35 | -1.28 | 0.63 | -0.693
C=CCNC(=O)[C@H]1[C@@H]2C(=O)O[C@@H](c3ccccc3)[C@@H](c3ccccc3)N2[C@@H](c2ccccc2OCCO)[C@]12C(=O)N(C(=O)OCCOC)c1ccc(C#CCC(C(=O)OC)C(=O)OC)cc12 | 0.255 | 1.06 (inactive) | -0.0448 | -0.0829 | 0.634 | 2.13 | 0.689 | 1.3 | -0.052 | 1.12
NC(=O)NCC#Cc1ccc2c(c1)[C@]1(C(=O)N2)[C@H](C(N)=O)[C@H]2C(=O)O[C@H](c3ccccc3)[C@H](c3ccccc3)N2[C@@H]1c1ccccc1OCCO | 0.284 | 0.0219 (inactive) | 0.121 | -0.0762 | 0.175 | 0.841 | 0.519 | 0.978 | 0.543 | 0.936
CC(C)[C@H]1NC(=O)[C@@]23C(=O)N[C@@H](Cc4ccccc4)C2[C@H](C)[C@@]2(C)O[C@H]2C3/C=C/C/C=C\CNC(=O)[C@H](C)NC1=O (stereo not given in full) | -0.255 | -0.0247 (inactive) | -0.25 | -0.218 | 0.811 | -0.281 | -0.258 | -0.762 | -0.433 | -0.671
CO[C@H]1COC(=O)[C@H](Cc2ccccc2)NC(=O)CC=C[C@@H](C)[C@H](OC)COC(=O)CC=C[C@@H]1C | -0.108 | -0.225 (inactive) | 0.0319 | -0.0211 | -0.142 | 0.199 | -0.47 | 0.588 | 0.53 | 0.296
COc1ccc([Si](C)(C)[C@H]2[C@H](CCO)O[C@@]3(C(=O)N(Cc4ccc(N5CCCCC5=O)cc4)c4ccccc43)[C@@H]2C)cc1 | 0.643 | -0.247 (inactive) | 0.25 | -0.0846 | 0.596 | 1.79 | 0.109 | 1.3 | -0.0425 | 1.12
[N-]=[N+]=NCc1ccccc1C[C@]1(C(N)=O)N=C(c2ccc(OCCCO)cc2)O[C@H]1c1ccccc1CN=[N+]=[N-] | 1.05 | -0.469 (inactive) | 0.0254 | 0.0256 | 0.667 | 2.16 | 0.641 | 1.31 | -1.12 | 0.991
CC(=O)NCCCC[C@@H]1NC(=O)[C@@H]2C[C@H](C(=O)NCc3ccc(F)cc3)[C@H](c3cccc(OCCO)c3)N2C1=O | 0.188 | 0.328 (inactive) | -0.226 | 0.0383 | 0.659 | 1.07 | 0.19 | 0.506 | 0.174 | 0.474
CN(C)CCCC[C@@H]1NC(=O)[C@@H]2C[C@H](C(=O)O)[C@H](c3ccc(O)cc3)N2C1=O | -1.07 | 0.361 (inactive) | 0.237 | -0.117 | 0.398 | 0.917 | 0.324 | 0.916 | 0.917 | 1.12
COCCOC(=O)N1C(=O)[C@@]2(c3cc(C#CCC(C(=O)OC)C(=O)OC)ccc31)[C@H](c1ccccc1OCCO)N1[C@H](c3ccccc3)[C@H](c3ccccc3)OC(=O)[C@H]1[C@@H]2C(=O)N1CCCCCCC1 | -0.0742 | 2.67 (inactive) | 1.23 | 0.36 | 0.488 | 2.18 | 0.385 | 1.32 | 1.27 | 1.02
COC(=O)C[C@H]1O[C@]2(C(=O)N(Cc3ccccc3)c3ccc(I)cc32)[C@@H](C)[C@@H]1[Si](C)(C)c1ccc(OC)cc1 | 0.298 | 0.167 (inactive) | -0.185 | -0.0956 | -0.228 | -0.322 | -0.0227 | -0.879 | 0.0477 | -0.0276
C=C(C(=O)CC[C@H](OC(=O)c1ccccc1-c1ccccc1C(=O)O)c1ccc(CO)o1)C(C)C | 0.178 | -0.555 (inactive) | -0.068 | -0.0986 | 0.368 | 0.23 | 1.47 | 1.26 | 0.442 | 1.07
COc1ccc(C(=O)Nc2ccc(CN3C(=O)[C@]4(O[C@H](CCn5cc(CCO)nn5)[C@@H]([Si](C)(C)c5ccc(OC)cc5)[C@@H]4C)c4ccccc43)cc2)cc1 | -0.343 | -0.213 (inactive) | 0.391 | -0.0649 | 0.697 | 0.88 | -0.153 | 1.32 | 0.276 | 1.15
N#Cc1ccc(NN2C(C(O)c3ccc(I)cc3)C=CC3C(=O)N(c4ccccc4)C(=O)C32)cc1 (stereo not given) | 0.946 | 0.128 (inactive) | 0.212 | 0.139 | 0.74 | 2.21 | -0.809 | 1.29 | -0.389 | 1.12
[N-]=[N+]=NCc1ccccc1C[C@]1(C(=O)N2CCCCC2)N=C(c2ccc(OCCCO)cc2)O[C@H]1c1ccccc1CN=[N+]=[N-] | 0.899 | 0.375 (inactive) | 0.268 | -0.0817 | 0.441 | 2.56 | 0.796 | 1.29 | -0.914 | 1.04
CO[C@@H]1COC(=O)[C@H](C)NC(=O)CC=C[C@@H](C)[C@H](OC)COC(=O)[C@H](C)NC(=O)CC=C[C@H]1C | -0.406 | 0.137 (inactive) | -0.226 | -0.124 | -0.305 | -0.466 | 0.0381 | 0.315 | 1.16 | 0.44
C=C(CCCC)/C(=C/C[C@@H](OC(=O)c1ccncc1)c1ccc(CO)o1)c1cnc2ccccc2c1 | 0.667 | 1.04 (inactive) | 0.382 | 0.0626 | 0.956 | 2.33 | 0.405 | 1.31 | 1.45 | 1.18
O=[N+]([O-])c1ccc(C[n+]2ccc3ccc(O)cc3c2)o1 | 0.895 | 0.14 (inactive) | 0.0736 | -0.0746 | 0.64 | 0.466 | 0.98 | 0.534 | 0.0197 | 1.11
C=CC(=O)O[C@@H](Cc1ccccc1)[C@H]1C2C=CCCC=C2CN1Cc1cccc(Cl)c1 (stereo not given in full) | -0.421 | 0.565 (inactive) | -0.0057 | -0.112 | -0.794 | -0.323 | -0.454 | -2.7 | -0.605 | -0.965
